# According to ChEMBL document CHEMBL1961873, “Compounds: GSK PKIS; Assays: Nanosyn kinase panel” (2012):
# Experiments:
# [1] = biological target: T1, Ephrin type-B receptor 2 (Homo sapiens) (UniProt P29323); conditions: at 1 µM
# T1 sequence (whole entry): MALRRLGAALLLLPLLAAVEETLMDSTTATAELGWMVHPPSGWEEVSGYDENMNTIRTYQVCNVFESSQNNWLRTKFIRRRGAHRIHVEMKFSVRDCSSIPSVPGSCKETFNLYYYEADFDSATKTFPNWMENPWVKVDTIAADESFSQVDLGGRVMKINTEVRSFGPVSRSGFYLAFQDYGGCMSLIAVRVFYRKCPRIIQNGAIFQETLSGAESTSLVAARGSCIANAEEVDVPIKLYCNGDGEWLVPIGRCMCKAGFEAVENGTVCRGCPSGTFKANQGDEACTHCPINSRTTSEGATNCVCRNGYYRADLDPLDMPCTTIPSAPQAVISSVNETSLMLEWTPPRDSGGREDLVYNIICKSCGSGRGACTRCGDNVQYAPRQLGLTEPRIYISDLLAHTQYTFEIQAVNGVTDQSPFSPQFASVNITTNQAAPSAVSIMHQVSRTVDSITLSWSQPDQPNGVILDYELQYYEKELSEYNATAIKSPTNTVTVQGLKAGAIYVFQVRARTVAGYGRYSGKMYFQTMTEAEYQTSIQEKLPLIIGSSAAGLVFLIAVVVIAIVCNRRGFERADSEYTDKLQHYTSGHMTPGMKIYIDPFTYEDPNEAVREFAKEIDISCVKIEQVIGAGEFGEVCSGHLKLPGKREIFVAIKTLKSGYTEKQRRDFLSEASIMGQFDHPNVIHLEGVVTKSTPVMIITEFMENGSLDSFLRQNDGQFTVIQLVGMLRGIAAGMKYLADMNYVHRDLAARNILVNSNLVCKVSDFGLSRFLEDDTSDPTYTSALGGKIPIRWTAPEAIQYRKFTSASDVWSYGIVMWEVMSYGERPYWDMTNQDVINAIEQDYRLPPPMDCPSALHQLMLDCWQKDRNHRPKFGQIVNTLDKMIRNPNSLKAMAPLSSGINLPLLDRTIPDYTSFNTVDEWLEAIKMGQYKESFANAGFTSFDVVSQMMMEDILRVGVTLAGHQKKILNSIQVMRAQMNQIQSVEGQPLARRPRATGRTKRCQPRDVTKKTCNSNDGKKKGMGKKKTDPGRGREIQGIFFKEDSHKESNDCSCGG
# [2] = biological target: T2, Ephrin type-B receptor 3 (Homo sapiens) (UniProt P54753); conditions: at 0.1 µM
# T2 sequence (whole entry): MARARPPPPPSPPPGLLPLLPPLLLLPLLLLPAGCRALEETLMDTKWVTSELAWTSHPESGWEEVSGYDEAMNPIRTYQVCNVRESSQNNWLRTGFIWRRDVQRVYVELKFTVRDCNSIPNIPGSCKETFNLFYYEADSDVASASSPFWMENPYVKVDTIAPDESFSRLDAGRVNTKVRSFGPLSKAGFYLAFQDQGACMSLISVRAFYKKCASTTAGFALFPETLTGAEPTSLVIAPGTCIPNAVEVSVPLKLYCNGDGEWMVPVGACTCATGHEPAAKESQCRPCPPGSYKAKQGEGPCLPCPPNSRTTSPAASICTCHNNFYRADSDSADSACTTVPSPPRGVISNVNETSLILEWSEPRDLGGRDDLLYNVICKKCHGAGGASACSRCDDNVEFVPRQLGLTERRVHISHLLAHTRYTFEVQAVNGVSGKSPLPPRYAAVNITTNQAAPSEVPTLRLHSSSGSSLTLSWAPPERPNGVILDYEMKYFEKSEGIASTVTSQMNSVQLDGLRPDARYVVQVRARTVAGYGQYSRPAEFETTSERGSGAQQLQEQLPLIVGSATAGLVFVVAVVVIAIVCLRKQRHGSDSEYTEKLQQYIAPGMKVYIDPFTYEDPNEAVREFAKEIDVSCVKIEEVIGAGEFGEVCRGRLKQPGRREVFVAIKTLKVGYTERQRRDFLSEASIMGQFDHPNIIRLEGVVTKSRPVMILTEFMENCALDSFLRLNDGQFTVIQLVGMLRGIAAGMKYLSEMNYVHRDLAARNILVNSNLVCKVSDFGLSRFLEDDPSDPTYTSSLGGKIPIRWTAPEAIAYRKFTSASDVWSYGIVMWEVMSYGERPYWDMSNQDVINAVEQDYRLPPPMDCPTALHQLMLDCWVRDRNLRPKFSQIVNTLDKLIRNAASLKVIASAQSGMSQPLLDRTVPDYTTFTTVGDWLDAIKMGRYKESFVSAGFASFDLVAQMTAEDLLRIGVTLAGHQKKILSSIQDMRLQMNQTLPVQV
# [3] = biological target: T2, Ephrin type-B receptor 3 (Homo sapiens); conditions: at 1 µM
# [4] = biological target: T3, Ephrin type-B receptor 4 (Homo sapiens) (UniProt P54760); conditions: at 0.1 µM
# T3 sequence (whole entry): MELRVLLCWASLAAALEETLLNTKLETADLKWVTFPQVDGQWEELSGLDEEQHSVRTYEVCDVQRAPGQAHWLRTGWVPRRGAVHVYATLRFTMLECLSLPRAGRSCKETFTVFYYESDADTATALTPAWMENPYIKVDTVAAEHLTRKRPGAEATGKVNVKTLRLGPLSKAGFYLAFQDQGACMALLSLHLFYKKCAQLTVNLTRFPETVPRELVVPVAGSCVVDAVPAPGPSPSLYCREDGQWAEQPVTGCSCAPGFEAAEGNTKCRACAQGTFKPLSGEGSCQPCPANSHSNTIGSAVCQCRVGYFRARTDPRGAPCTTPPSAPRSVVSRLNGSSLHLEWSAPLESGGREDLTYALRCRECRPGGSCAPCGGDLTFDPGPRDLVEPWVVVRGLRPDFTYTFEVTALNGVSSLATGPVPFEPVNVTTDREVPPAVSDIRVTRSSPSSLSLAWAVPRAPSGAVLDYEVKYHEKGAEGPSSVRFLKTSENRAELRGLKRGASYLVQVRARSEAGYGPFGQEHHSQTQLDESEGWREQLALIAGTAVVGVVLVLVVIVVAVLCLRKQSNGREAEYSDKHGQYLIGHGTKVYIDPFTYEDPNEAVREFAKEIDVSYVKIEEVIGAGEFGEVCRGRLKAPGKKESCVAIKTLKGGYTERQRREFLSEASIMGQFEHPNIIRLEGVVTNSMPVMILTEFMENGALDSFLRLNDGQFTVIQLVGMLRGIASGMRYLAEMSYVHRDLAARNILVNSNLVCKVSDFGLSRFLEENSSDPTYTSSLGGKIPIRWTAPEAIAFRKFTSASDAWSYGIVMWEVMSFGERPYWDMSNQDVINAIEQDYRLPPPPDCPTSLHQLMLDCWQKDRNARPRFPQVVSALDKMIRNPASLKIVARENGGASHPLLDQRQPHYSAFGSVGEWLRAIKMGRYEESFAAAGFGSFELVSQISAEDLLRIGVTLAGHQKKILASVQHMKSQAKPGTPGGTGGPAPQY
# [5] = biological target: T3, Ephrin type-B receptor 4 (Homo sapiens); conditions: at 1 µM
# [6] = biological target: Receptor tyrosine-protein kinase erbB-2 (Homo sapiens) (UniProt P04626); conditions: at 0.1 µM
# [7] = biological target: Receptor tyrosine-protein kinase erbB-2 (Homo sapiens) (UniProt P04626); conditions: at 1 µM
# [8] = biological target: Receptor tyrosine-protein kinase erbB-4 (Homo sapiens) (UniProt Q15303); conditions: at 0.1 µM
# [9] = biological target: Receptor tyrosine-protein kinase erbB-4 (Homo sapiens) (UniProt Q15303); conditions: at 1 µM
# [10] = biological target: Tyrosine-protein kinase Fer (Homo sapiens) (UniProt P16591); conditions: at 0.1 µM;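 also: reported figures are averaged percent inhibition of FER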
# Sequence of Tyrosine-protein kinase Fer (Homo sapiens) (P16591 whole entry, looked up): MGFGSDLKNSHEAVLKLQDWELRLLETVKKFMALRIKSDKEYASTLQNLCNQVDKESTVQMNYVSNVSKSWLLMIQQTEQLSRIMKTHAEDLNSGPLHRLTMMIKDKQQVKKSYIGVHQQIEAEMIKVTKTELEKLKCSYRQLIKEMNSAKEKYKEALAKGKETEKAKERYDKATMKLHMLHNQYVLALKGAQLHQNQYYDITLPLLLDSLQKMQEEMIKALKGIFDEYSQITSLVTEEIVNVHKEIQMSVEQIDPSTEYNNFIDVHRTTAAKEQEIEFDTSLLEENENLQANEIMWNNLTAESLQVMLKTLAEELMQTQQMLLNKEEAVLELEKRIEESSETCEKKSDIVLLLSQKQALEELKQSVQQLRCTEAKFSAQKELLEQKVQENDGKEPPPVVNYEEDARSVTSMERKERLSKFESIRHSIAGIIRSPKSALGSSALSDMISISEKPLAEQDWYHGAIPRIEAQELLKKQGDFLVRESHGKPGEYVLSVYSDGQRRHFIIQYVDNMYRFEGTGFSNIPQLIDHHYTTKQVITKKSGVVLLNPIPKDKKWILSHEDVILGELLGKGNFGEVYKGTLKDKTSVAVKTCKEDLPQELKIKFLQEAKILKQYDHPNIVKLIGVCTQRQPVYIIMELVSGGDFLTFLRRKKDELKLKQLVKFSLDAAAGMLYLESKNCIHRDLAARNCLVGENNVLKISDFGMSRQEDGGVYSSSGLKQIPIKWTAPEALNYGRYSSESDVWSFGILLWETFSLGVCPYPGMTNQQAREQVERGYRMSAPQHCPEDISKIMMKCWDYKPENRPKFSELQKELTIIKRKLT
# Sequence of Receptor tyrosine-protein kinase erbB-4 (Homo sapiens) (Q15303 whole entry): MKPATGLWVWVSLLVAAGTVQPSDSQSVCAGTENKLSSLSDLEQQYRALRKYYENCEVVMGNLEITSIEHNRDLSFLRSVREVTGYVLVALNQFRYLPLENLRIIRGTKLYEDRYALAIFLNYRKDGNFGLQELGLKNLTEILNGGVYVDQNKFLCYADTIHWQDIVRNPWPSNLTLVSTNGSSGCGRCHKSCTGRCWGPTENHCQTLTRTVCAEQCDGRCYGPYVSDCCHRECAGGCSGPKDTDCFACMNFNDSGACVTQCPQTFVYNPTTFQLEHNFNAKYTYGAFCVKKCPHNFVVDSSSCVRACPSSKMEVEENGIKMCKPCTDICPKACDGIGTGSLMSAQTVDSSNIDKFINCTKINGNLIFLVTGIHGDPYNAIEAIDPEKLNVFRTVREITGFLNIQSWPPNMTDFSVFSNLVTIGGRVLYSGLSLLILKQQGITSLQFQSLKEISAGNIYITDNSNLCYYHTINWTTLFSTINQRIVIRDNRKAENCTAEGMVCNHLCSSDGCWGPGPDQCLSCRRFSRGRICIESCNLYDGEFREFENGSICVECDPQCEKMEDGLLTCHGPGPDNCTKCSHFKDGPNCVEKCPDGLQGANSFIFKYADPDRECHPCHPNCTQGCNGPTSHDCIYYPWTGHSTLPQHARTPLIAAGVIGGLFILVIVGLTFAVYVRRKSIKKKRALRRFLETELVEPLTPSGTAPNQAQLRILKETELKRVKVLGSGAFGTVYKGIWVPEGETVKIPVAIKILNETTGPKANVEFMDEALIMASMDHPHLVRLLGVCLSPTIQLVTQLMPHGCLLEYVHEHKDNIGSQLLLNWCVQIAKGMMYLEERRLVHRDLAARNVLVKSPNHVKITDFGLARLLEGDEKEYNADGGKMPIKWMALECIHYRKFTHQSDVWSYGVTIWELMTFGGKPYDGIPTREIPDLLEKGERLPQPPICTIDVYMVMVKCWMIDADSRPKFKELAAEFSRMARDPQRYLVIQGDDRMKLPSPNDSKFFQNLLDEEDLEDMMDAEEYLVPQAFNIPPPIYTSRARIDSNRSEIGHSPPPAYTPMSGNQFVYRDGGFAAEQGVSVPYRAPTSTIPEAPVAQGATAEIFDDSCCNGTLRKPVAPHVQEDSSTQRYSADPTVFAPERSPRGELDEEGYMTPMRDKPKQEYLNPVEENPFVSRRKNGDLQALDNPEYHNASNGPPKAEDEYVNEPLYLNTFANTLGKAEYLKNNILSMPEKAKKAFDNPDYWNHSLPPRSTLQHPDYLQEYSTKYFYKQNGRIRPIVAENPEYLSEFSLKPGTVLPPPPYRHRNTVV
# Sequence of Receptor tyrosine-protein kinase erbB-2 (Homo sapiens) (P04626 whole entry): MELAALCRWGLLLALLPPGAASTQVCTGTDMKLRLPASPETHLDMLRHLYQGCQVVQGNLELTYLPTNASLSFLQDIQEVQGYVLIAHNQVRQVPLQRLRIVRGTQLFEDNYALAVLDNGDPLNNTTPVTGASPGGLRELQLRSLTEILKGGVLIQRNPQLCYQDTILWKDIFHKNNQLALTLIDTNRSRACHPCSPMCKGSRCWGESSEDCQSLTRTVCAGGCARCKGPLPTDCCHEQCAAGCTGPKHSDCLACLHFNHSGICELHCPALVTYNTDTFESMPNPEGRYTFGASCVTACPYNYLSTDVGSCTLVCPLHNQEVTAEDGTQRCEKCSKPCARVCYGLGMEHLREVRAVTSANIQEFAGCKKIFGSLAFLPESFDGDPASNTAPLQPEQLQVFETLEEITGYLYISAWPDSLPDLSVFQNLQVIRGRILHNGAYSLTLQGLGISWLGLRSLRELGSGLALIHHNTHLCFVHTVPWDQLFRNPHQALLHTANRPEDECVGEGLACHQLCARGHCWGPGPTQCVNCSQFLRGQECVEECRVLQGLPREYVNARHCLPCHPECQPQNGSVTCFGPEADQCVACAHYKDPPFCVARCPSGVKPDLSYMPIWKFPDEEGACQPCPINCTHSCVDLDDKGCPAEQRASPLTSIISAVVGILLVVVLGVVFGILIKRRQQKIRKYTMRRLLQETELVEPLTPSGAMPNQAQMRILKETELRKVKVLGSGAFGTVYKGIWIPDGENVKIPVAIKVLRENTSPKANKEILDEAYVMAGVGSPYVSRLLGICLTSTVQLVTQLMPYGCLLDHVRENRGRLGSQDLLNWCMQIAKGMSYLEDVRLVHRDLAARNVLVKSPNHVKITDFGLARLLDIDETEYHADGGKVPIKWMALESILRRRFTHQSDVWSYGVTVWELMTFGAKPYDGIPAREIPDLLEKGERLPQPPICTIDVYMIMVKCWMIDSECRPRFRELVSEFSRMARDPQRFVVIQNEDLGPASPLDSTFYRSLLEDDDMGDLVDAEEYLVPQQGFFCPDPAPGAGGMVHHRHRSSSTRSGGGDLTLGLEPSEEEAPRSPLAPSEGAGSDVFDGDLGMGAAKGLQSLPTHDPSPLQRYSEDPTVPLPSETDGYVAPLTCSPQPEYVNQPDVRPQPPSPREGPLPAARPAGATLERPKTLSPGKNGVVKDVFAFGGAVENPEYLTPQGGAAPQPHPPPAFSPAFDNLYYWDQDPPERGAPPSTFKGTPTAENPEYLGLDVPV
Compound,inhibition [1],inhibition [2],inhibition [3],inhibition [4],inhibition [5],inhibition [6],inhibition [7],inhibition [8],inhibition [9],inhibition [10]
Fc1ccc(-c2cc(-c3c[nH]nc3-c3ccccn3)ccn2)cc1,10.6%,7.2%,4.44%,3.71%,0.96%,4.82%,6.84%,8.5%,12.7%,4.53%
COc1cccc(-n2ncc3c(N/N=C/c4ccc(F)cc4)ncnc32)c1,11.3%,4.19%,3.79%,1.79%,3.45%,2.86%,4.41%,10.8%,11.2%,2.73%
c1ccc(-c2nc3n(c2-c2ccc4c(c2)OCO4)CCC3)nc1,3.77%,4.03%,-0.67%,0.53%,1.11%,1.28%,-0.6%,3.67%,1.72%,2.91%
[O-][S+]1CCN(Cc2ccc(-c3ccc4ncnc(Nc5ccc(OCc6cccc(F)c6)c(Cl)c5)c4c3)o2)CC1,7.63%,3.69%,7.49%,2.75%,4.27%,78.4%,79.9%,88.9%,91.3%,2.55%
c1cc(-c2cnn3nc(N4CCOCC4)ccc23)nc(NC2CC2)n1,9.21%,2.88%,3.96%,0.45%,1.96%,1.45%,1.94%,13.6%,15.3%,0.53%
CNC(=O)c1cccc(C#Cc2cncnc2Nc2ccc(OCc3cccc(F)c3)c(Cl)c2)c1,6.47%,0.65%,1.29%,-1.02%,0.31%,-1.06%,23.7%,17.6%,58.4%,1.71%
COc1cc(/C=N/Nc2ncnc3[nH]ncc23)ccc1O,38.7%,3.99%,5.19%,5.34%,20.9%,2.03%,4.08%,13.4%,21.1%,3.03%
NS(=O)(=O)c1ccc(N/N=C2\C(=O)Nc3ccc4ncccc4c32)cc1,29.1%,2.75%,-3.76%,2.29%,13.2%,1.33%,-2.88%,11.4%,10.4%,3.38%
CN1CCC(n2cnc(-c3ccc(F)cc3)c2-c2ccnc(N)n2)CC1,11.7%,4.01%,1.1%,1.15%,2.9%,1.81%,3.61%,8.28%,18.6%,1.42%
COC(=O)Nc1nc2ccc(S(=O)(=O)c3ccc(NC(=O)Nc4cc(C(F)(F)F)ccc4F)cc3)cc2[nH]1,14.7%,5.22%,0.8%,2.15%,3.46%,0.46%,-2.51%,9.54%,12.2%,3.79%
COc1ccc(-c2cc(-c3c[nH]nc3-c3ccccn3)ccn2)cc1,10.2%,4.76%,2.2%,2.71%,2.68%,2.88%,6.13%,9.37%,10.6%,3.16%
Cc1cccc(Nc2ncc(-c3ccccc3)o2)c1,2.78%,1.56%,2.29%,2.8%,3.6%,2.48%,2.62%,3.46%,8.57%,3.24%
CCn1c(-c2nonc2N)nc2cnc(Oc3cccc(NC(=O)c4ccc(N(C)C)cc4)c3)cc21,7.72%,4.18%,3.26%,0.67%,0.71%,1.13%,-0.18%,8.23%,9.63%,1.16%
COc1cc(N2CCN(C(C)C)CC2)ccc1Nc1nc(Nc2ccc(F)cc2C(N)=O)c2cc[nH]c2n1,1.15%,2.78%,2.03%,1.77%,1.31%,2.4%,3.8%,35.2%,76.8%,62.8%
CCCN1CCC(c2ccc(Nc3nc(Nc4cc(F)ccc4C(N)=O)c4cc[nH]c4n3)c(OC)c2)CC1,8.57%,7.06%,2.33%,3.08%,2.91%,5.68%,12.9%,34.8%,76.3%,77%
CC(C)(CO)CNC(=O)c1ccc2c(c1)/C(=N/Nc1ccc(S(N)(=O)=O)cc1)C(=O)N2,7.99%,-0.32%,0.79%,-2.31%,-0.62%,0.9%,3.86%,4.68%,7.73%,-7.05%
